Assay results published in PubChem BioAssay (Tox21).
Inconclusive results are not listed. A number with no mark means an inactive call. The call rests on the fitted dose curve; in most records, active means well fitted activation curve with a large enough effect in the signal ratio in the repeat runs (not every such curve was filed as active); inconclusive means weak or mixed curves; inactive means flat fitted curve, though single readings scatter; the % refers to the signal ratio.

Assay: qHTS assay to identify small molecule agonists of the TGF-beta/Smad signaling pathway (AID 1346859)
Conditions: SBE-bla HEK293T, TGF-beta/Smad beta-lactamase reporter, 5 h; series mostly up to 76.8 µM; activation: at the top concentration
Excerpt: U.S. Tox21 Program National Center for Advancing Translational Sciences [NCATS] NIH Chemical Genomics Center [NCGC] U.S. Environmental Protection Agency [EPA] National Institutes of Environmental Health Sciences [NIEHS] National Toxicology Program [NTP] U.S. Food and Drug Administration [FDA] Tox21 Assay Overview: Transforming growth factor beta (TGF-beta) superfamily consists of a large number of structurally related dimeric proteins that act as hormones or local mediators in regulating a wide range of biological functions. This superfamily includes TGF-betas themselves, the bone morphogenetic proteins (BMPs) and the activins. These ligands induce oligomerization of serine/threonine receptor kinases and phosphorylate the cytoplasmic signaling molecules of Smad protein family. CellSensor SBE-bla HEK 293T cell line (Life Technologies, Carlsbad, CA), responsive to TGF-beta was used to screen Tox21 10K compound library for identification of agonists/antagonists of the Smad signaling pathway. This cell line contains a beta-lactamase reporter gene under control of the Smad binding element (SBE) stably integrated into HEK 293T cells.
Tox21 Assay Protocol Summary: SBE-bla HEK 293T cells were dispensed at 4,000/well in 6 uL of assay medium into black wall/clear-bottom 1536-well plates using a Multidrop Combi (ThermoFisher Scientific, Waltham, MA) dispenser. After the assay plates were incubated at 37 C and 5% CO2 for an overnight, 23 nL of compounds dissolved in DMSO, positive controls or DMSO only was transferred to the assay plate by a Pintool station (Kalypsys, San Diego, CA). The assay plates were incubated at 37 C and 5% CO2 for 5 hr. One uL of LiveBLAzer B/G FRET substrate (Life Technologies) was added using a Flying Reagent Dispenser (Aurora Discovery, San Diego, CA) and the plates were incubated at room temperature for 2 hr. Fluorescence intensity (405 nm excitation, 460 nm and 530 nm emissions) was measured using an Envision plate reader (PerkinElmer, Shelton, CT).
On the % scale 0 is the no-effect control and ±100 the full control effect.

Compound | activation
CC[C@]12CCCN3CCc4c(n(c5ccccc45)C(=O)C1)[C@@H]32 | -2.45% [at 35.3 µM]
ClC(Cl)(Cl)c1ccc(C(Cl)(Cl)Cl)cc1 | 2.37%
CC(=O)c1ccc2c(c1)[C@H](NC(=O)c1ccc(F)cc1)[C@@H](O)C(C)(C)O2 | -3.24%
CCOc1ccc(NC(=O)CC(C)=O)cc1 | -1.97%
CC(C)CCCCCCOC(=O)c1ccc(C(=O)OCCCCCCC(C)C)c(C(=O)OCCCCCCC(C)C)c1 | 0.387%
CC1(C)CCC(C)(C)c2cc(NC(=O)c3ccc(C(=O)O)cc3)ccc21 | -1.6% [at 35.3 µM]
CCCOc1ccc2nc(NC(=O)OC)[nH]c2c1 | -3.95% [at 35.3 µM]
CN(c1nccc(=O)[nH]1)C1CCN(c2nc3ccccc3n2Cc2ccc(F)cc2)CC1 | -8.2% [at 35.3 µM]
C1CCC2OC2C1 (stereo not given) | 0.197%
NC[C@H]1O[C@H](O[C@H]2[C@H](O)[C@@H](O[C@H]3O[C@H](CO)[C@@H](O)[C@H](N)[C@H]3O)[C@H](N)C[C@@H]2N)[C@H](O)[C@@H](O)[C@@H]1O | -1.71% [at 6.97 µM]
CCN1CCC[C@H]1CNC(=O)c1c(OC)ccc(Br)c1OC | 3.37% [at 35.3 µM]
Cn1c(NCCN(CCO)CCCc2ccc([N+](=O)[O-])cc2)cc(=O)n(C)c1=O | -4.36% [at 35.3 µM]
COc1ccc(C(C)=O)cc1 | 2.31%
O=C(O)/C=C/c1cnc[nH]1 | 3.13%
OCCC1CCCCN1 (stereo not given) | -0.762%
O=C(Nc1ccccc1)OCC(CN1CCCCC1)OC(=O)Nc1ccccc1 (stereo not given) | -6.65% [at 35.3 µM]
c1ccc(OCc2ccc(CCCN3CCOCC3)cc2)cc1 | 0.0545% [at 35.3 µM]
Oc1ccc(Sc2ccc(O)cc2)cc1 | 1.38%
Cc1cccc(Oc2ccccc2)c1 | 1.05%
Cc1ccc2c(ccc3ccccc32)c1 | 3.14%

Compound | activation
CCCCCCc1ccc(N)cc1 | -2.88%
NC(N)=NN=C(/C=C/c1ccc([N+](=O)[O-])o1)/C=C/c1ccc([N+](=O)[O-])o1 | 13.4% [at 35.3 µM]
CC1=CC(=O)/C(=C(/C)O)C(=O)O1 | -0.984%
CCCCCCCCCC(=O)OCC | 0.0813%
CCOC(=S)SSC(=S)OCC | 1.98%
CC(CN)CCCN (stereo not given) | 1.13%
NCCCOCCOCCOCCCN | -0.23%
C=CC(C)(CCC=C(C)C)OC(=O)c1ccccc1 (stereo not given) | 3.24%
CC(=O)OC/C=C/c1ccccc1 | 4.55%
CCCC[C@H]1CN(CC2CCOCC2)C(=O)OC12CCN(C1(C)CCN(C(=O)c3c(C)ncnc3C)CC1)CC2 | 2.16%
O=C1c2cccc(O)c2C(=O)c2c(O)cc(CO)cc21 | -1.7%
C[C@@H](C1=C(CCN(C)C)Cc2ccccc21)c1ccccn1 | 0.0094% [at 35.3 µM]
N#Cc1c(F)cccc1F | -0.261%
CCCCC(CC)(CO)CO | -2.4%
O=C1CCCCCO1 | 2.35%
O=C(NN1CCCC1)NS(=O)(=O)c1ccc(Cl)cc1 | 3.08% [at 35.3 µM]
CCCCCOC(=O)c1ccc(O)cc1 | -4.29%
CN1CCC[C@@H]1c1cccnc1 | -1.36% [at 35.3 µM]
CNCC[C@@H](Oc1ccccc1C)c1ccccc1 | -2.95% [at 35.3 µM]
Cl/C(=C\n1cncn1)c1ccc(Cl)cc1Cl | -2.06% [at 35.3 µM]
